From PubChem BioAssay
Records with an inconclusive call do not appear. Activity calls are given as the source filed them.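 Rule for the calls, unless noted: active = inhibition above the screen-wide mean plus 3 SD, about 51%; inactive = the rest.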

What was measured:
[1] = rapamycin-like changes in RPL19A-GFP expression – cell-based, S. cerevisiae, multiplex flow cytometry, primary screen (AID 1862; in the data active = percent of DMSO control GFP below about 86%;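 note: lower values mimic rapamycin by blocking the RPL19A rise seen in DMSO cells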); details: S. cerevisiae RPL19A-GFP strain, flow cytometry fluorescence, 3 h; at 10 µM; stronger effect = lower value
[2] = TOR pathway GLN3 branch reporter MEP2-GFP changes – S. cerevisiae, multiplex flow cytometry, primary screen (AID 1867;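 active = GFP response, as percent of the DMSO control, above the screen-wide mean plus 3 SD, about 139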;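 note: median GFP channel fluorescence of barcode-gated MEP2-GFP cells measured by flow cytometry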); details: S. cerevisiae MEP2-GFP strain, 3 h, at 10 µM, stronger effect = higher value, 100% means same as DMSO wells
[3] = TOR pathway RTG branch CIT2 reporter changes – S. cerevisiae, GFP fusion, multiplex flow cytometry, primary screen (AID 1870;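 active = percent response above a set limit, the screen-wide mean plus 3 SD, cut at about 130% in these data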;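 note: barcoded CIT2-GFP strain pooled with four other GFP strains with rapamycin as positive control; median GFP fluorescence per well over plate mean of DMSO wells so 100% = DMSO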); details: S. cerevisiae CIT2-GFP expression, 3 h, at 10 µM, stronger effect = higher value
[4] = TOR pathway LAP4-GFP level changes – S. cerevisiae, multiplex flow cytometry, primary screen (AID 1873;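 active = GFP signal, as percent of the solvent control, above the screen mean plus 3 SD, about 149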); details: S. cerevisiae LAP4-GFP expression, 3 h, at 10 µM, stronger effect = higher value
[5] = yeast AGP1-GFP level changes, GLN3 branch – cell-based, multiplex flow cytometry, S. cerevisiae, primary screen (AID 1887;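 active = GFP signal above the screen-wide mean plus 3 SD, that is over about 124.5% of the solvent control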;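 note: AGP1-GFP fusion strain of S. cerevisiae within a five-strain barcoded multiplex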); details: 3 h, at 10 µM, stronger effect = higher value
[6] = reduced mouse 2C T cell binding to pMHC/ICAM-1 vesicles – MLPCN validation set, flow cytometry, LFA-1/ICAM-1 modulator project, pilot screen (AID 2523;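 active = response below a set limit, under 55% cells CD8-positive and vesicle-bound, and CD8 cells' 90th-percentile brightness under 279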;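 for vesicle binding response: mean PE anti-B7-1 fluorescence of CD8+ cells relative to row control; 100% = QL9-loaded vesicles with DMSO vehicle in the same plate row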); details: 2C mouse CD8+ T cells, at 7 µM, stronger effect = lower value; double positive events: measured here: CD8+/vesicle+ event percentage
[7] = molecular target: Integrin beta-1 (Homo sapiens) + Integrin alpha-4 (Homo sapiens) (UniProt P13612+P05556); assay: alpha4beta1 integrin LIBS antibody binding reduction – U937 cells, HUTS-21 mAb, flow cytometry, validation set, VLA-4 allosteric modulator project, pilot screen (AID 2674;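 active = inhibition above 50%, about 3 SD of the validation set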;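 note: antibody binding induced by the VLA-4 ligand LDV present at three times its Kd; 0% = LDV ligand with antibody and no compound and 100% = antibody without LDV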); details: HUTS-21 LIBS mAb binding, at 6.7 µM, stronger effect = higher value, binding induced by LDV ligand
Chain of Integrin beta-1 (Homo sapiens) + Integrin alpha-4 (Homo sapiens) (P05556 whole entry, looked up): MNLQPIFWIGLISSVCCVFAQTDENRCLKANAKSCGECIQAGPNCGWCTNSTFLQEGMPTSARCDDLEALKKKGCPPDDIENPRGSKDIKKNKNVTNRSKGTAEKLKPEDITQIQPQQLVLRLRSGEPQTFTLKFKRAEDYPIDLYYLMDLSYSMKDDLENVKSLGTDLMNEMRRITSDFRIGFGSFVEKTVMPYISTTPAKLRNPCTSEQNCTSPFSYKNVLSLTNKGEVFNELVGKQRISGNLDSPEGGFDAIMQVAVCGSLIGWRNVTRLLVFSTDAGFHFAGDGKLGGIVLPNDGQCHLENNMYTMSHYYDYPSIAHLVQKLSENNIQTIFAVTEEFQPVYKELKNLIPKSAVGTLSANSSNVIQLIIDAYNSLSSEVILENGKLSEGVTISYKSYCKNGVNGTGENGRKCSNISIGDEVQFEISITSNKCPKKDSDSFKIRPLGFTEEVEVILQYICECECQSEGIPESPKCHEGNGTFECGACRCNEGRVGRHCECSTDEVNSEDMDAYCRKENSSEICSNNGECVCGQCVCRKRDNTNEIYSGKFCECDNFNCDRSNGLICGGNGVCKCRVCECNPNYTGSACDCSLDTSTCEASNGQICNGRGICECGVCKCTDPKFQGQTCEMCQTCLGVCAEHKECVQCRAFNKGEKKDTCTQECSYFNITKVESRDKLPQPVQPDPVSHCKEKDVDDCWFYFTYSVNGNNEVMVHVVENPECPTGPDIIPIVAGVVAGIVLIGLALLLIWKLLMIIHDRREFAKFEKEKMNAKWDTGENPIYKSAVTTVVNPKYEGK
Chain of Integrin beta-1 (Homo sapiens) + Integrin alpha-4 (Homo sapiens) (P13612 whole entry, looked up): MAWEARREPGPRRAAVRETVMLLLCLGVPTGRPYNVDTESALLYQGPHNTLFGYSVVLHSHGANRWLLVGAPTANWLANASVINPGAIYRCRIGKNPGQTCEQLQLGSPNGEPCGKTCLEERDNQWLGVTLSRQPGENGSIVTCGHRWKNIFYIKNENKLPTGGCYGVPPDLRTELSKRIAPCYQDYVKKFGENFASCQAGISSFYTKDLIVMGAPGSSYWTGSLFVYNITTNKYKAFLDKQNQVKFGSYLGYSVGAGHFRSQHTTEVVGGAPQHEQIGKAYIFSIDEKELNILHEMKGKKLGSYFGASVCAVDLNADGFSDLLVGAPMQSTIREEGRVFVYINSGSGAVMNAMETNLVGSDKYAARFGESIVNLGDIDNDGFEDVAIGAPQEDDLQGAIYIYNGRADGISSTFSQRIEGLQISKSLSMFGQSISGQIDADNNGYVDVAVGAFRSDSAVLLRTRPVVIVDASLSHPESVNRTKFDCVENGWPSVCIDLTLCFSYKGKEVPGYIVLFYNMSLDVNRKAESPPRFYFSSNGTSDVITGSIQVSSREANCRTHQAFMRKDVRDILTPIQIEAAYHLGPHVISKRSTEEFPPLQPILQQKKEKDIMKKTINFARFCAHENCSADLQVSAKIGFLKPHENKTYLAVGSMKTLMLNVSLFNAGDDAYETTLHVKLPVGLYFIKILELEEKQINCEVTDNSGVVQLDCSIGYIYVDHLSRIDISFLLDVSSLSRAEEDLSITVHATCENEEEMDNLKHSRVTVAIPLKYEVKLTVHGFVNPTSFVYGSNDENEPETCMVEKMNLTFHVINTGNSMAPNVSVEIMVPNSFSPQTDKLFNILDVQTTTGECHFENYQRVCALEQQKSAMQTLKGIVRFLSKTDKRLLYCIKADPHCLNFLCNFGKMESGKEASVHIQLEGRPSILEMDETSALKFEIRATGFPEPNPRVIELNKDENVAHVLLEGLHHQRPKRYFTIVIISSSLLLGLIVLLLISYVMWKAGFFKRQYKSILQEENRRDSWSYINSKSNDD

[8] = calorie-restriction mimetic ROS inhibitors, yeast – validation compound set, pilot screen (AID 2706;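 active = superoxide response below 65% of plate, a cut near 3 SD across the whole screen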;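 note: yeast exposed to compound for one week at 30 degrees C before staining; 100% = mean of all compound wells on the same plate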); details: S. cerevisiae aging, superoxide DHE fluorescence; at 10 µM, stronger effect = lower value
[9] = molecular target: Beta-adrenergic receptor kinase 1 (Homo sapiens) (UniProt P25098); assay: GRK2 binders displacing RNA aptamer, biochemical, validation, human GRK2, bead flow cytometry (AID 488806;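 active = aptamer binding inhibition above 30%, about 3 SD of noise from non-fluorescent compounds; inactive = inhibition at or below 30%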); details: bead-bound GRK2, FAM-aptamer displacement, at 10 µM, stronger effect = higher value
Chain of Beta-adrenergic receptor kinase 1 (Homo sapiens) (P25098 whole entry, looked up): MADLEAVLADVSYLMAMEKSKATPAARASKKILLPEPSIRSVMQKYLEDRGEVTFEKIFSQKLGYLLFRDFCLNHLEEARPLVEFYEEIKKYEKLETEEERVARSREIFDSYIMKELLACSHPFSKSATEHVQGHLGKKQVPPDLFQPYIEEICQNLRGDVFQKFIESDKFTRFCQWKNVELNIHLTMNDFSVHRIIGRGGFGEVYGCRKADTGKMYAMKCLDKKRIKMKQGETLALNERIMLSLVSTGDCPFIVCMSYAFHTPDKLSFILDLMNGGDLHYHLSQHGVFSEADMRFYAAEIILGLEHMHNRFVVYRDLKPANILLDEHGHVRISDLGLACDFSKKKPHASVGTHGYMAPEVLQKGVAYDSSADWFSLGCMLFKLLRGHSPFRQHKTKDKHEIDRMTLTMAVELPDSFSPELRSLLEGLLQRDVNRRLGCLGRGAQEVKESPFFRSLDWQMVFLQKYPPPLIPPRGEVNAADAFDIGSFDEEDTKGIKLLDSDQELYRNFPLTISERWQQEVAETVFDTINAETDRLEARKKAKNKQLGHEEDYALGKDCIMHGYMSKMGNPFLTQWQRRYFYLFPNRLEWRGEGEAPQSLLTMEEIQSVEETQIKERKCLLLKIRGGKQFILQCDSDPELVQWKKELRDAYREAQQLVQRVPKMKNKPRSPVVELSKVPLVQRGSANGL

[10] = molecular target: AP-2 complex subunit beta (Homo sapiens) (UniProt P63010); assay: beta-arrestin/AP2 interaction blockers – biochemical, validation set, GST-AP2 beads, flow cytometry, pilot screen (AID 504541;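 active = inhibition above 54%, about 3 SD of non-fluorescent compounds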;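 note: AP2 carries R879A mutation and is captured from E. coli lysate; bead-bound FITC arrestin peptide fluorescence measuring arrestin peptide binding to AP2; 0% = DMSO wells and 100% = excess unlabeled arrestin peptide control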); details: FITC arrestin peptide, at 10 µM, stronger effect = higher value, AP2 beta2 appendage fragment, R879A mutant
Chain of AP-2 complex subunit beta (Homo sapiens) (P63010 whole entry, looked up, the tested form may be a part, one chain of several): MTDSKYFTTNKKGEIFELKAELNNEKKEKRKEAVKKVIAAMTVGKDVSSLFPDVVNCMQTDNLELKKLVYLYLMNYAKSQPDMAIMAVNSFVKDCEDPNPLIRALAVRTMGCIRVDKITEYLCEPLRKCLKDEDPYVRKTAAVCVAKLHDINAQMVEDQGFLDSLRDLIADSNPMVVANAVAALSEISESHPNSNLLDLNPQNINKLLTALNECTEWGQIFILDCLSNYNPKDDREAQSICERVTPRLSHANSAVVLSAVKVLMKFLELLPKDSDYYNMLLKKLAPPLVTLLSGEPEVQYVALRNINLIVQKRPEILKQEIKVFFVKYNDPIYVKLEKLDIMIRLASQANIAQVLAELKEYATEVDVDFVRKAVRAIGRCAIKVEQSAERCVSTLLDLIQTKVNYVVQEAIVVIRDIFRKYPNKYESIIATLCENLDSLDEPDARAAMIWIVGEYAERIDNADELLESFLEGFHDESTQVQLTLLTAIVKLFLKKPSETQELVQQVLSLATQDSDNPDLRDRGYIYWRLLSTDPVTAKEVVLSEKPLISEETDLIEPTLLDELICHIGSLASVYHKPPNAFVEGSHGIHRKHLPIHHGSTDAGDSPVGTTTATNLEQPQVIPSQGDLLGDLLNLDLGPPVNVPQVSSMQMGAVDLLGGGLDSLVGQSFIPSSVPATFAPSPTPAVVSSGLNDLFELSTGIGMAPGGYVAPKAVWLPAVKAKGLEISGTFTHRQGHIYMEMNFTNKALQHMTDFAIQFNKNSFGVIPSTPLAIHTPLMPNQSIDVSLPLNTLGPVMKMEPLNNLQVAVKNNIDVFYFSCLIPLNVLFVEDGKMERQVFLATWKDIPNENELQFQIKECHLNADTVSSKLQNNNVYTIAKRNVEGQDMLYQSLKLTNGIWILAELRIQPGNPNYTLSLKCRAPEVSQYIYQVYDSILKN

[11] = cytosolic pH regulators acting via V-ATPase – S. cerevisiae, pHLuorin, HTS validation (AID 504600; in the data active = response above about 15%;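 note: plate controls were DMSO for no effect and reference compound for full effect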); details: V-ATPase proton transport, at 10 µM, stronger effect = higher value
[12] = system: anti-desmoglein-3 scFv antibody binding to human DSG3; assay: blockers of pathogenic pemphigus antibody–desmoglein-3 binding – biochemical, validation compound set, bead-based, flow cytometry, pilot screen (AID 588368;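 active = binding below the plate cutoff, the plate median minus 3 SD, with a reading above zero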;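 note: signal is the median channel fluorescence of bead-bound GFP antibody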); details: Protein G beads, DSG3-Fc, scFv-GFP binding, at 10 µM, stronger effect = lower value
[13] = Nile Red efflux blockade in pump-expressing yeast – validation compound set, multiplex, phenotypic, pilot screen (AID 588506;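 active = efflux inhibition above 0.42, the validation set average plus 4 SD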;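 note: Nile Red retained in cells so higher fluorescence means more efflux inhibition; 0 = negative control wells and 1 = enniatin B 25 µM full block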); details: S. cerevisiae pump-expressing triplex, Nile Red efflux flow cytometry; at 10 µM; stronger effect = higher value; the pumps come from Candida albicans
[14] = molecular target: ATP-binding cassette sub-family B member 6 (Homo sapiens) (UniProt Q9NP58); assay: blockers of ABCB6-driven porphyrin uptake – K562-ABCB6 cells, flow cytometry, validation set, pilot screen (AID 588550); details: K562-ABCB6 porphyrin accumulation, 1 h, at 10 µM, stronger effect = higher value;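 note: 0% = DMSO wells and 100% = benzethonium chloride 70 µM positive control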
Chain of ATP-binding cassette sub-family B member 6 (Homo sapiens) (Q9NP58 whole entry, looked up): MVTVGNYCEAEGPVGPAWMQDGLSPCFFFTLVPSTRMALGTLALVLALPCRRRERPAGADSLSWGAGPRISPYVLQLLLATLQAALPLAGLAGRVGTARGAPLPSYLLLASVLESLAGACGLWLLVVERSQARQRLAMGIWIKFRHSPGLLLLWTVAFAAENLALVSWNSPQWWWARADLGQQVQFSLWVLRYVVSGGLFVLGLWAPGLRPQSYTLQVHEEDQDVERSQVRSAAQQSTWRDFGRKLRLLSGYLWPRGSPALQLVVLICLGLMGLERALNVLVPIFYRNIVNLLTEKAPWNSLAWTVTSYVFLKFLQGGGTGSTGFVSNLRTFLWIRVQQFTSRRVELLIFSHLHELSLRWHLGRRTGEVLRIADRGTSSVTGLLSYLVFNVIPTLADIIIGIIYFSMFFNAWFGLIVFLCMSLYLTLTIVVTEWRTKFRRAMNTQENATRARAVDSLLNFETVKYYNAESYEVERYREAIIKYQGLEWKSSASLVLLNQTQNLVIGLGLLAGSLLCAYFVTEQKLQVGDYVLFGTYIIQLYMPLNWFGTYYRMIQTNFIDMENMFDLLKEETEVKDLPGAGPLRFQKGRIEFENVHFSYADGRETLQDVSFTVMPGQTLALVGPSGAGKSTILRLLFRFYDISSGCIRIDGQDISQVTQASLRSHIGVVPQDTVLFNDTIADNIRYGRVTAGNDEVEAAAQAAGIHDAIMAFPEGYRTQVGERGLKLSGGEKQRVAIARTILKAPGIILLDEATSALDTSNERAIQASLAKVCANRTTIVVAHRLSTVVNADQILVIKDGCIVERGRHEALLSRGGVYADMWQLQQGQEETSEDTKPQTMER

[15] = AML differentiation inducers, ER-HoxA9 marrow cells – cell-based, GFP/MAC1 double positive, flow cytometry, validation set, primary screen (AID 588685;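 active = differentiation response of at least 50%, scaled between solvent and reference control, from cells with both markers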;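 note: compound exposure lasts four days before antibody staining and flow analysis; 0% = DMSO wells and 100% = 5 µM fulvestrant positive control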); details: stronger effect = higher value, normalized: vehicle 0, fulvestrant 100

Cn1c(=O)c2c(ncn2CC(O)CO)n(C)c1=O (stereo not given)
inactive: percent of DMSO control GFP [1] 100% | GFP response vs DMSO [2] 99.9% | percent response of DMSO control [3] 93.9% | GFP response vs DMSO [4] 104% | GFP response, % of DMSO [5] 99.4% | vesicle binding response [6] 114% | inhibition [7] 11.9% | superoxide response (% of plate) [8] 93.5% | aptamer binding inhibition [9] 2% | inhibition [10] -7.53% | response [11] -0.09% | binding (% of control) [12] 81.7% | efflux inhibition (fraction of control) [13] 0.22 | inhibition [14] 9% | differentiation response [15] -8.27%
53.8%: double positive events [6]

COC(=O)c1ccc(COc2ccc3c(C)c(C)c(=O)oc3c2C)o1
57.7%: double positive events [6]
inactive: percent of DMSO control GFP [1] 101% | GFP response vs DMSO [2] 97.9% | percent response of DMSO control [3] 96.9% | GFP response vs DMSO [4] 92.3% | GFP response, % of DMSO [5] 91.6% | vesicle binding response [6] 157% | inhibition [7] 14.7% | superoxide response (% of plate) [8] 96.2% | aptamer binding inhibition [9] 3% | inhibition [10] 4.76% | response [11] -2.54% | binding (% of control) [12] 102% | efflux inhibition (fraction of control) [13] 0.06 | inhibition [14] 11% | differentiation response [15] 9.49%

COc1ccc(C2C(=O)c3ccccc3C2=O)cc1
inactive: percent of DMSO control GFP [1] 97.8% | GFP response vs DMSO [2] 101% | percent response of DMSO control [3] 102% | GFP response vs DMSO [4] 111% | GFP response, % of DMSO [5] 94.8% | vesicle binding response [6] 198% | inhibition [7] 0.69% | superoxide response (% of plate) [8] 96.8% | aptamer binding inhibition [9] 1% | inhibition [10] -15.3% | response [11] -9.82% | binding (% of control) [12] 95.6% | efflux inhibition (fraction of control) [13] -0.24 | inhibition [14] 4% | differentiation response [15] -18%
55.9%: double positive events [6]

COc1ccc(C2NC(=O)c3ccccc3N2)cc1OC (stereo not given)
64.4%: double positive events [6]
inactive: percent of DMSO control GFP [1] 98.8% | GFP response vs DMSO [2] 99.9% | percent response of DMSO control [3] 96.9% | GFP response vs DMSO [4] 94.3% | GFP response, % of DMSO [5] 92.2% | vesicle binding response [6] 117% | inhibition [7] 10.9% | superoxide response (% of plate) [8] 108% | aptamer binding inhibition [9] 5% | inhibition [10] 3.03% | response [11] 1.73% | binding (% of control) [12] 95.1% | efflux inhibition (fraction of control) [13] 0.06 | inhibition [14] 11% | differentiation response [15] -3.43%

COc1ccc([C@@H]2Sc3ccccc3N(CCN(C)C)C(=O)[C@@H]2OC(C)=O)cc1
62.9%: double positive events [6]
inactive: percent of DMSO control GFP [1] 104% | GFP response vs DMSO [2] 102% | percent response of DMSO control [3] 105% | GFP response vs DMSO [4] 93.3% | GFP response, % of DMSO [5] 101% | vesicle binding response [6] 200% | inhibition [7] -0.24% | superoxide response (% of plate) [8] 101% | aptamer binding inhibition [9] -1% | inhibition [10] 5.2% | response [11] -4.23% | binding (% of control) [12] 99.1% | efflux inhibition (fraction of control) [13] 0.03 | inhibition [14] -227% | differentiation response [15] -8.27%

O=C(O)c1ccccc1O
active: efflux inhibition (fraction of control) [13] 0.44
59%: double positive events [6]
inactive: percent of DMSO control GFP [1] 101% | GFP response vs DMSO [2] 101% | percent response of DMSO control [3] 96.9% | GFP response vs DMSO [4] 97.4% | GFP response, % of DMSO [5] 98.8% | vesicle binding response [6] 178% | inhibition [7] 15.6% | superoxide response (% of plate) [8] 100% | aptamer binding inhibition [9] 3% | inhibition [10] 0.05% | response [11] -0.04% | binding (% of control) [12] 104% | inhibition [14] 0% | differentiation response [15] -9.89%

COc1ccccc1C1C(C#N)=C(N)Oc2c1oc(CO)cc2=O (stereo not given)
inactive: percent of DMSO control GFP [1] 102% | GFP response vs DMSO [2] 96.9% | percent response of DMSO control [3] 111% | GFP response vs DMSO [4] 103% | GFP response, % of DMSO [5] 107% | vesicle binding response [6] 174% | inhibition [7] -11.4% | superoxide response (% of plate) [8] 103% | aptamer binding inhibition [9] 2% | inhibition [10] -6.41% | response [11] 2.3% | binding (% of control) [12] 95.9% | efflux inhibition (fraction of control) [13] 0.03 | inhibition [14] 9% | differentiation response [15] -11.5%
52%: double positive events [6]

CCOC(=O)c1cnc2ccccc2c1NCCO
inactive: percent of DMSO control GFP [1] 108% | GFP response vs DMSO [2] 99.9% | percent response of DMSO control [3] 109% | GFP response vs DMSO [4] 102% | GFP response, % of DMSO [5] 103% | vesicle binding response [6] 186% | inhibition [7] 1.62% | superoxide response (% of plate) [8] 98.1% | aptamer binding inhibition [9] 0% | inhibition [10] -2.19% | response [11] 5.12% | binding (% of control) [12] 99.8% | efflux inhibition (fraction of control) [13] -0.12 | inhibition [14] 7% | differentiation response [15] -18%
61.1%: double positive events [6]

Cc1ccc2c(c1)c1c3n2CCCNC3CCC1 (stereo not given)
inactive: percent of DMSO control GFP [1] 103% | GFP response vs DMSO [2] 106% | percent response of DMSO control [3] 107% | GFP response vs DMSO [4] 95.4% | GFP response, % of DMSO [5] 94% | vesicle binding response [6] 229% | inhibition [7] 10% | superoxide response (% of plate) [8] 85.7% | aptamer binding inhibition [9] -4% | inhibition [10] -3% | response [11] 3.62% | binding (% of control) [12] 111% | efflux inhibition (fraction of control) [13] -0.05 | inhibition [14] 9% | differentiation response [15] -3.43%
63.9%: double positive events [6]

CCOC(=O)C(=O)Nc1ccc(Oc2ccccc2)cc1
61.7%: double positive events [6]
inactive: percent of DMSO control GFP [1] 96.8% | GFP response vs DMSO [2] 105% | percent response of DMSO control [3] 101% | GFP response vs DMSO [4] 106% | GFP response, % of DMSO [5] 97.8% | vesicle binding response [6] 101% | inhibition [7] 18.4% | superoxide response (% of plate) [8] 101% | aptamer binding inhibition [9] 3% | inhibition [10] 9.79% | response [11] 1.03% | binding (% of control) [12] 105% | efflux inhibition (fraction of control) [13] -0.05 | inhibition [14] 4% | differentiation response [15] -26%
